# Measured values as given in PubChem BioAssay (NCI).
# Compounds without any hit were thinned out: in the full panel of roughly 83,000, 20% have a hit.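 48-hour exposure, single concentration, 96-well plates; percent growth endpoint where 0 means no net growth. Active: below 10.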 Unmarked numbers belong to inactive results. Activity calls are given as the source filed them.
# Tests used:
# Test in all cases: NCI-60 one-dose screen, 48 h (100 = growth as untreated, 0 = no growth, -100 = all killed)
# Settings in all cases: 10 µM unless noted
# HCT-15 colon = system: HCT-15 colon
# HT29 colon = system: HT29 colon
# SNB-75 CNS = system: SNB-75 CNS
# SNB-19 CNS = system: SNB-19 CNS
# U251 CNS = system: U251 CNS
# SK-MEL-5 melanoma = system: SK-MEL-5 melanoma
# UACC-62 melanoma = system: UACC-62 melanoma
# LOX IMVI melanoma = system: LOX IMVI melanoma
# SK-MEL-28 melanoma = system: SK-MEL-28 melanoma
# SK-MEL-2 melanoma = system: SK-MEL-2 melanoma
# EKVX NSCLC = system: EKVX NSCLC
# SN12C renal = system: SN12C renal
# UO-31 renal = system: UO-31 renal
# TK-10 renal = system: TK-10 renal
# ACHN renal = system: ACHN renal
# CAKI-1 renal = system: CAKI-1 renal
# MOLT-4 leukemia = system: MOLT-4 leukemia
# CCRF-CEM leukemia = system: CCRF-CEM leukemia
# A498 renal = system: A498 renal
Compound,growth (HCT-15 colon),growth (HT29 colon),growth (SNB-75 CNS),growth (SNB-19 CNS),growth (U251 CNS),growth (SK-MEL-5 melanoma),growth (UACC-62 melanoma),growth (LOX IMVI melanoma),growth (SK-MEL-28 melanoma),growth (SK-MEL-2 melanoma),growth (EKVX NSCLC),growth (SN12C renal),growth (UO-31 renal),growth (TK-10 renal),growth (ACHN renal),growth (CAKI-1 renal),growth (MOLT-4 leukemia),growth (CCRF-CEM leukemia),growth (A498 renal)
O=C1CSC(=S)N1CCc1ccc(O)cc1,59.3%,107%,71.3%,93%,100%,97.1%,87.5%,77.1%,101%,103%,97.8%,81.6%,60.3%,68.7%,91.4%,81.4%,93.4%,–,–
COc1cc(/C=C/C(=O)c2cccnc2Nc2ccc(F)cc2)cc(OC)c1OC,22.2%,12.5%,22.4%,61.6%,24.1%,53.7%,49.9%,8.97% (active),72.1%,27.5%,69.5%,16.2%,75.6%,77.8%,45.7%,51.6%,–,-10.6% (active),–
COc1ccc(C(=O)COc2ccc(/C=C3\Oc4ccc(OC)cc4C3=O)cc2)cc1,102%,110%,101%,92.7%,93%,97.5%,90.1%,77.3%,137%,86.4%,99.4%,101%,–,119%,105%,98.3%,83.6%,72.6%,–
COc1ccc(-n2nc(C)c3c(Nc4ccc(NC(=O)Nc5c(Cl)cccc5Cl)cc4)ncnc32)cc1,72.2%,31.4%,55.9%,79.4%,63.3%,5.92% (active),46.7%,39.1%,81.9%,79.1%,67%,–,8.74% (active),59.8%,43.3%,57.9%,81.7%,84.5%,63.4%
COC(=O)c1cccc(NC(=O)c2ccc(-c3cccc(N)c3)o2)c1,96.6%,107%,93.2%,95.5%,104%,81.8%,91.4%,99.6%,102%,98.3%,94.5%,94%,83%,125%,102%,91.3%,85.9%,71.7%,–
C#CCOc1ccc2ncnc(Nc3cccc(CNC(=O)C=C)c3)c2c1,104% [8.25 µM],108% [8.25 µM],88.6% [8.25 µM],98.1% [8.25 µM],94.6% [8.25 µM],96% [8.25 µM],99.6% [8.25 µM],97.3% [8.25 µM],97.5% [8.25 µM],104% [8.25 µM],98.6% [8.25 µM],95.5% [8.25 µM],82.3% [8.25 µM],91.5% [8.25 µM],95.8% [8.25 µM],96.3% [8.25 µM],100% [8.25 µM],–,58.8% [8.25 µM]
COc1ccc(-n2nc(C)c3c(Nc4ccc(NC(=O)Nc5ccc(Cl)c(C(F)(F)F)c5)cc4)ncnc32)cc1,-9.82% (active),1.57% (active),-4.71% (active),13.5%,-29.2% (active),-44.7% (active),4.84% (active),-81.4% (active),4.78% (active),-30.2% (active),6.63% (active),–,4.67% (active),5.29% (active),1.09% (active),-3.15% (active),8.28% (active),17.2%,-3.28% (active)
CC(C)CSc1nc(N)nc2c1ncn2C1OC(CO)C(O)C1O (stereo unspecified),92.7%,103%,101%,104%,101%,96.5%,92.8%,95.3%,112%,111%,93.2%,94%,95.2%,107%,94.6%,82.8%,110%,102%,–
